The results in this text go back to PubChem BioAssay (Tox21).

Unmarked numbers belong to inactive results. Results filed as inconclusive are left out. Calls of active or inactive are those of the source. Calls come from the whole dose curve; as a rule, active = well fitted curve in the direction sought with a large enough effect in the repeat runs; inconclusive = weak or mixed curves; inactive = no such curve, though single readings can be large; an effect the other way counts as inactive or inconclusive.

Test [1] is described as follows: qHTS RealTime-Glo MT Cell Viability Assay in HepG2 cells - 40 hour (AID 1224870). Note: % is set by controls: 0 for no effect and ±100 for the full control effect; nearly all actives have a fitted effect of over 50% in size. Put shortly:
(§1)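 Real-time viability: cells seeded at 600 per well together with NanoLuc and cell-permeant prosubstrate, compounds added after 5 h incubation. Luminescence tracked at 0, 8, 16, 24, 32 and 40 h of exposure.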
On the technique in general: qHTS replaces the single test concentration by a dilution series.

Test [2] can be described thus: qHTS RealTime-Glo MT Cell Viability Assay in HEK293 cells - 16 hour (AID 1224872). Note: nearly all actives have a fitted effect of over 50% in size. Note: potency is the fitted concentration of half-maximal effect. Put shortly:
(§2)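 Quantitative high-throughput screen of the Tox21 10K library in HEK293: cells and RealTime-Glo reagents plated together, compound added at 5 h, luminescence monitored through 40 h at 37 C.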

Test [3] can be described thus: qHTS RealTime-Glo MT Cell Viability Assay in HepG2 cells - 8 hour (AID 1224873). Note: % is set by controls: 0 for no effect and ±100 for the full control effect; nearly all actives have a fitted effect of over 55% in size. Put shortly:
as §1

Test [4] in a line: qHTS RealTime-Glo MT Cell Viability Assay in HEK293 cells - 40 hour (AID 1224874). For max response: % is set by controls: 0 for no effect and ±100 for the full control effect. Note: nearly all actives have a fitted effect of over 50% in size. Note: potency is the fitted concentration of half-maximal effect. The following applies: RealTime-Glo luminescence; max response: hits give low values. Put shortly: (§3)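 HEK293 + NanoLuc + prosubstrate, 600 cells/well; 5 h, 37 C/5% CO2; compound 23 nL in DMSO by pintool; 37 C; luminescence read at 0, 8, 16, 24, 32 and 40 h time points.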
The nature of test [5]: A CellTox Green Cytotoxicity Assay to monitor cytotoxicity in HEK293 cells - 24 hour (AID 1224875). Note: nearly all actives have a fitted effect of over 45% in size. Note: potency is the fitted concentration of half-maximal effect. Put shortly: (§4)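 Tox21 screen in HEK293: membrane-impermeant cyanine dye fluoresces on binding dead-cell DNA; compound pinned 5 h post-seeding, plates held at 37 C, signal read repeatedly through 40 h.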
Test [6] is described as follows: A CellTox Green Cytotoxicity Assay to monitor cytotoxicity in HepG2 cells - 16 hour (AID 1224876). Note: nearly all actives have a fitted effect of over 45% in size. Note: potency is the fitted concentration of half-maximal effect. Put shortly:
(§5)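 Measurements at 0, 8, 16, 24, 32 and 40 h of treatment captured CellTox Green fluorescence in HepG2 cells that had been co-plated with reagent and preincubated 5 h at 37 C/5% CO2.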

Test [7] in a line: qHTS RealTime-Glo MT Cell Viability Assay in HepG2 cells - 32 hour (AID 1224877). Note: % is set by controls: 0 for no effect and ±100 for the full control effect; nearly all actives have a fitted effect of over 55% in size. Put shortly: (§6)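 Compound treatment began 5 h after plating HepG2 cells (600/well) with NanoLuc luciferase and prosubstrate. Plates stayed at 37 C for 40 h; luminescence was captured at six time points, 0 h through 40 h.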
Test [8] is described as follows: A CellTox Green Cytotoxicity Assay to monitor cytotoxicity in HepG2 cells - 24 hour (AID 1224878). For Cytotoxicity: % is set by controls: 0 for no effect and ±100 for the full control effect. Note: nearly all actives have a fitted effect of over 45% in size. Note: potency is the fitted concentration of half-maximal effect. Put shortly:
as §5

Test [9] in a line: A CellTox Green Cytotoxicity Assay to monitor cytotoxicity in HepG2 cells - 40 hour (AID 1224879). Note: nearly all actives have a fitted effect of over 40% in size. Note: potency is the fitted concentration of half-maximal effect. Put shortly:
as §5

Test [10] can be described thus: qHTS RealTime-Glo MT Cell Viability Assay in HEK293 cells - 0 hour (AID 1224880). Note: top concentration of the series differs between compounds; % is set by controls: 0 for no effect and ±100 for the full control effect; nearly all actives have a fitted effect of over 45% in size. Put shortly: as §3
Test [11] is described as follows: A CellTox Green Cytotoxicity Assay to monitor cytotoxicity in HEK293 cells - 32 hour (AID 1224881). Note: nearly all actives have a fitted effect of over 40% in size. Note: potency is the fitted concentration of half-maximal effect. Put shortly: as §4
Test [12] can be described thus: A CellTox Green Cytotoxicity Assay to monitor cytotoxicity in HepG2 cells - 0 hour (AID 1224882). For Cytotoxicity: % is set by controls: 0 for no effect and ±100 for the full control effect. Note: nearly all actives have a fitted effect of over 35% in size. Note: potency is the fitted concentration of half-maximal effect. Put shortly: as §5
Test [13] in a line: A CellTox Green Cytotoxicity Assay to monitor cytotoxicity in HepG2 cells - 32 hour (AID 1224883). Note: nearly all actives have a fitted effect of over 50% in size. Note: potency is the fitted concentration of half-maximal effect. Put shortly:
as §5

Test [14] in a line: A CellTox Green Cytotoxicity Assay to monitor cytotoxicity in HEK293 cells - 8 hour (AID 1224884). Note: nearly all actives have a fitted effect of over 35% in size. Note: potency is the fitted concentration of half-maximal effect. Put shortly:
as §4

A short description of test [15]: qHTS RealTime-Glo MT Cell Viability Assay in HepG2 cells - 16 hour (AID 1224885). Put shortly:
as §6

A short description of test [16]: qHTS RealTime-Glo MT Cell Viability Assay in HEK293 cells - 24 hour (AID 1224886). Note: nearly all actives have a fitted effect of over 50% in size. Note: potency is the fitted concentration of half-maximal effect. Put shortly: as §2
A short description of test [17]: qHTS RealTime-Glo MT Cell Viability Assay in HEK293 cells - 8 hour (AID 1224887). Put shortly:
as §3

Test [18] is described as follows: A CellTox Green Cytotoxicity Assay to monitor cytotoxicity in HEK293 cells - 16 hour (AID 1224888). Note: nearly all actives have a fitted effect of over 35% in size. Note: potency is the fitted concentration of half-maximal effect. Put shortly: as §4
Test [19] can be described thus: qHTS RealTime-Glo MT Cell Viability Assay in HepG2 cells - 0 hour (AID 1224889). Put shortly: as §6
The nature of test [20]: A CellTox Green Cytotoxicity Assay to monitor cytotoxicity in HEK293 cells - 40 hour (AID 1224871). Put shortly: as §4

For `CC(=O)NC1CCSC1=O` (stereo unspecified), the Potency result in test [1], in test [2], in [3], in [5], in test [6] and in [7] was “inactive” each time. Besides, the Potency result in test [8], in test [9], in test [10], in [11], in test [12] and in [13] was “inactive” throughout. Further, the Potency result in test [14], in [15], in test [16], in test [17], in test [18] and in test [19] was “inactive” each time. Moreover, the max response in test [4] was -1.76%.

Consider `CCOP(=S)(OCC)SCSCC`, for which the Potency result in [1], in test [2], in test [3], in test [5], in [6] and in test [7] was “inactive” each time. Further, the Potency result in test [8], in test [9], in test [10], in test [11], in test [12] and in test [13] was “inactive” each time. For the same molecule, the Potency entry in test [14], in [15], in test [16], in test [17] and in test [18] was “inactive” in each case. The max response in test [4] was 1.39%.

Consider `Cn1cc[n+](C)c1` (tested in a mixture with another compound), for which the Potency result in [1], in test [2], in test [3], in test [5], in [6] and in test [7] was “inactive” throughout. Moreover, the Potency entry in [8], in test [9], in test [10], in [11], in [12] and in test [13] was “inactive” in each case. For the same molecule, the Potency result in test [14], in test [15], in test [16], in test [17], in test [18] and in [19] was “inactive” each time. The max response in [4] is 6.73%.

With `COc1nn(CSP(=S)(OC)OC)c(=O)s1`, the Potency entry in test [1], in test [2], in [3], in test [5], in test [6] and in test [7] was “inactive” in each case. The Potency entry in test [10], in [11], in test [12], in [14], in [15] and in test [16] was “inactive” in each case. In addition, the Potency result in test [17], in test [18] and in [19] was “inactive” each time. Further, the max response in test [4] is -3.23%.

`COc1nn(C(=O)NS(=O)(=O)c2ccccc2OC(F)(F)F)c(=O)n1C`: the Potency entry in test [1], in test [2], in test [3], in test [7], in [10] and in test [15] was “inactive” throughout. Besides, the Potency result in [16], in [17] and in test [19] was “inactive” throughout. Besides, the max response in test [4] is 12.6%. The Potency in test [5] is 22.4 µM (active); in test [6], 35.5 µM (active); in test [8], 39.9 µM (active); in test [9], 39.9 µM (active); in test [11], 20 µM (active); in test [12], 39.9 µM (active). In addition, the Potency in test [13] was 39.9 µM (active); in test [14], 31.7 µM (active); in test [18], 22.4 µM (active).

Take `NS(=O)(=O)C(F)(F)C(F)(F)C(F)(F)C(F)(F)C(F)(F)C(F)(F)C(F)(F)C(F)(F)F`: the Potency result in test [1], in test [2], in test [3], in test [5], in [6] and in test [7] was “inactive” each time. Besides, the Potency entry in test [10], in [11], in test [12], in test [14], in test [15] and in [16] was “inactive” throughout. For the same molecule, the Potency entry in test [17], in [18] and in test [19] was “inactive” each time. In test [4], the max response is -4.36%.

For `[O-][Cl+]O`, the Potency entry in test [1], in test [2], in [3], in [5], in [6] and in test [7] was “inactive” throughout. Moreover, the Potency result in [8], in [9], in test [10], in test [12], in test [14] and in test [15] was “inactive” each time. Also, the Potency entry in [16], in test [17], in test [18] and in [19] was “inactive” each time. In addition, the max response in test [4] is 2.38%.

`O=NN1CCNCC1`: the Potency result in test [1], in test [2], in test [3], in [5], in test [6] and in [7] was “inactive” in each case. Moreover, the Potency result in [8], in test [9], in test [10], in test [11], in test [12] and in test [13] was “inactive” in each case. In addition, the Potency result in [14], in test [15], in test [16], in test [17], in test [18] and in test [19] was “inactive” each time. For the same molecule, in test [4], the max response is 9.64%.

As for `O=C1c2ccccc2C(=O)C1C(=O)C(c1ccccc1)c1ccccc1`, the Potency entry in test [1], in test [2], in test [3], in test [5], in test [6] and in test [7] was “inactive” throughout. Moreover, the Potency entry in test [8], in [9], in test [11], in test [12], in test [13] and in test [14] was “inactive” each time. For the same molecule, the Potency result in [15], in [16], in test [17] and in test [18] was “inactive” in each case. For the same molecule, in test [4], the max response is 3.22%.

For the molecule `COP(=O)(OC)O/C(=C/Cl)c1cc(Cl)c(Cl)cc1Cl`, the Potency result in test [1], in test [3], in [5], in test [6], in [7] and in test [8] was “inactive” in each case. Also, the Potency result in test [10], in test [11], in [12], in test [14], in [15] and in test [17] was “inactive” throughout. Further, the Potency result in test [18] and in test [19] was “inactive” each time. In addition, in test [9], the Potency is 36.6 µM (active).

As for `COc1ccc(-c2ccccc2)cc1NNC(=O)OC(C)C`, the Potency result in test [1], in [6], in test [7], in test [8], in test [9] and in test [10] was “inactive” in each case. Besides, the Potency entry in test [12], in test [13], in test [14] and in test [18] was “inactive” in each case. Moreover, the Potency in [4] and in test [16] was 51 µM (active) throughout.

Turning to `Oc1ccc(Cl)c(Cl)c1Cl`, the Potency entry in [1], in test [3], in test [6], in test [7], in test [10] and in test [11] was “inactive” each time. The Potency entry in [12], in test [14], in [15], in test [17], in test [18] and in test [19] was “inactive” in each case.

For the molecule `C=CC[C@]1(O)CC[C@H]2[C@@H]3CCC4=CC(=O)CCC4=C3C=C[C@@]21C`, the Potency in [2], in [4] and in test [16] was 19 µM (active) each time. Also, the Potency result in test [5], in test [6], in [8], in test [9], in [10] and in [12] was “inactive” throughout. In addition, the Potency result in test [13], in test [14] and in [18] was “inactive” throughout.

On to `CCOC(=O)CBr`, for which the Potency entry in [1], in test [3], in test [5], in [6], in test [7] and in test [8] was “inactive” throughout. Moreover, the Potency result in test [9], in test [10], in [11], in [12], in test [13] and in test [15] was “inactive” each time. The Potency result in [18] and in test [19] was “inactive” in each case. Besides, the max response in test [4] was -15%.

With `O=C(CBr)OCc1ccccc1`, the Potency entry in test [1], in [3], in test [5], in [6], in test [8] and in test [9] was “inactive” throughout. Besides, the Potency entry in test [10], in [11], in test [12], in test [14], in test [17] and in test [18] was “inactive” throughout. Moreover, in test [19], the Potency entry was “inactive”.

Regarding `O=[Se]=O`, the Potency in test [20] was 24.4 µM (active); in test [4], 17.3 µM (active); in test [9] it was 19.4 µM (active); in test [13], 24.4 µM (active); in test [16], 17.3 µM (active). Besides, the Potency entry in [2], in test [3], in test [5], in test [6], in test [8] and in test [10] was “inactive” throughout. Further, the Potency result in test [12], in test [14], in [15], in test [17], in test [18] and in test [19] was “inactive” in each case.
